# Assay results taken from PubChem BioAssay.
# Calls of active or inactive are those of the source.
# Legend:
# [1] = small molecules captured by biotinylated probe aFSTL3 – biochemical, small-molecule microarray, fluorescence 635/667, stem cell growth factor project, primary screen (AID 1064); conditions: higher = more signal;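 further: measures binding of the biotinylated anti-FSTL3 antibody to printed compounds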
# [2] = binders from COS7 lysate, DM2A8 probe, primary screen, torsin A project, cell lysate, small-molecule microarray, fluorescence 635/667 (AID 1065); conditions: higher = more signal, COS7 lysate expressing mutant human TOR1A
# [3] = small molecules captured by biotinylated probe aFGF2 – biochemical, small-molecule microarray, fluorescence 635/667, stem cell growth factor project, primary screen (AID 1067); conditions: higher = more signal;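 further: measures binding of biotinylated aFGF2 protein to printed compounds on slides; z-score merges feature fluorescence and signal-to-noise across triplicate slides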
# [4] = small molecules captured by biotinylated probe aFGF10 – biochemical, small-molecule microarray, fluorescence 635/667, stem cell growth factor project, primary screen (AID 1071); conditions: higher = more signal;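 further: score merges 667 nm spot intensity and signal to noise from triplicate slides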
# [5] = target: Neurogenic locus notch homolog protein 2 (Homo sapiens) (UniProt Q04721); experiment: small molecules binding Notch2 protein – biochemical, small-molecule microarray, 635 nm fluorescence, stem cell growth factors, primary screen (AID 1073); conditions: higher = more signal
# [6] = target: Pro-neuregulin-1, membrane-bound isoform (Homo sapiens) (UniProt Q02297); experiment: small molecules binding neuregulin-1 protein – biochemical, small-molecule microarray, fluorescence 635/667, psychiatric disease protein project, primary screen (AID 1075); conditions: NRG1 binding, 635 nm fluorescence, higher = more signal;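 further: score combines 667 nm spot fluorescence with signal to noise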
# Sequence of Pro-neuregulin-1, membrane-bound isoform (Homo sapiens) (Q02297 whole entry, looked up, the tested form may be a part, canonical isoform): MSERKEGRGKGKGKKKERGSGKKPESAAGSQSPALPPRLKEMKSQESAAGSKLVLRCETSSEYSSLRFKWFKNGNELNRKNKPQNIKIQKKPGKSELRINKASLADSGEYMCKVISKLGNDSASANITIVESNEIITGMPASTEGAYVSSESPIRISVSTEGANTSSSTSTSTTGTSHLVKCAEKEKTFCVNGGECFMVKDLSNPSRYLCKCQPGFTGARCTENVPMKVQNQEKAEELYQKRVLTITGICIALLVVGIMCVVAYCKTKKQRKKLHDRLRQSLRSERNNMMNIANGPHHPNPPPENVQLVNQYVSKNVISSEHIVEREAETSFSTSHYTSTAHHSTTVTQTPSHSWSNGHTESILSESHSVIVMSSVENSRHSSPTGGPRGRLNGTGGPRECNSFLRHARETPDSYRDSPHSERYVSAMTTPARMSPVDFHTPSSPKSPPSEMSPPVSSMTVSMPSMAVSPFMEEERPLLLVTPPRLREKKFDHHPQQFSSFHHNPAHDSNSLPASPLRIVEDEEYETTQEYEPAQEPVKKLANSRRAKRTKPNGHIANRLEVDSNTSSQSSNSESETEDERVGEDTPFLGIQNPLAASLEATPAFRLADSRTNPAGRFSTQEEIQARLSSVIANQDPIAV
# [7] = tested on: Neuregulin-1 EGF-like domain; experiment: small molecules binding NRG1 EGF domain – biochemical, small-molecule microarray, 635 nm fluorescence, primary screen (AID 1081); conditions: higher = more signal;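 further: binding of the protein to compounds printed on small-molecule microarray slides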
# [8] = FRG1 expression reporter modulators in myotubes – cell-based, C2C12 myotubes, firefly/Renilla luciferase, luminescence, FRG1 inhibition for FSHD, primary screen (AID 1084); conditions: FRG1 promoter luciferase, higher = more signal, called active from +8 up or from −8 down
# [9] = small molecules captured by biotinylated probe aFST – biochemical, small-molecule microarray, fluorescence 635/667, stem cell growth factor project, primary screen (AID 1086); conditions: higher = more signal;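 further: score merges 667 nm fluorescence with signal-to-noise of each printed compound spot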
# [10] = binders of probe aHhip on microarray, primary screen, stem cell growth factor project, biochemical, small-molecule microarray, fluorescence 635/667 (AID 1087); conditions: higher = more signal;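 further: score merges spot fluorescence at 667nm with spot signal to noise ratio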
# [11] = tested on: PRMT1 (protein arginine N-methyltransferase 1); experiment: small molecules binding arginine methyltransferase PRMT1 – biochemical, small-molecule microarray, 635 nm fluorescence, primary screen (AID 1088); conditions: higher = more signal;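 further: binding of Prmt1 protein to compounds spotted on small-molecule microarray slides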
# [12] = growth effects on S. cerevisiae YJM789 – YJM789 clinical isolate, OD600, 24 h, basal, primary screen (AID 1089); conditions: higher = more signal, called active from +8 up or from −8 down;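 further: growth of clinical yeast isolate S. cerevisiae YJM 789 seeded 1000 cells per well; test concentration not given here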
# [13] = S. pombe growth modifiers, basal conditions – strain 972, OD600, 24 h, no modulator, primary screen (AID 1090);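 further: basal condition with compound alone and no growth modifier present; test concentration not given here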; conditions: S. pombe 972 growth, higher = more signal, called active from +8 up or from −8 down
# [14] = budding yeast growth modifiers under rapamycin – strain BY4716, OD600, 96 h, primary screen (AID 1091); further: test concentration not given here; conditions: S. cerevisiae BY4716 + rapamycin, higher = more signal, called active from +8 up or from −8 down
# [15] = target: Torsin-1A-interacting protein 2 (Homo sapiens) (UniProt Q8NFQ8); experiment: small molecules binding lysate-expressed LULL1 – cell lysate, human LULL1 lysate, 635/667 nm fluorescence, primary screen (AID 1092); conditions: small-molecule microarray, hLULL1 lysate binding, 635 nm fluorescence; higher = more signal;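 further: probe is lysate of COS7 cells overexpressing human LULL1; score merges per-feature 667 nm fluorescence with signal-to-noise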
# Sequence of Torsin-1A-interacting protein 2 (Homo sapiens) (Q8NFQ8 whole entry, looked up): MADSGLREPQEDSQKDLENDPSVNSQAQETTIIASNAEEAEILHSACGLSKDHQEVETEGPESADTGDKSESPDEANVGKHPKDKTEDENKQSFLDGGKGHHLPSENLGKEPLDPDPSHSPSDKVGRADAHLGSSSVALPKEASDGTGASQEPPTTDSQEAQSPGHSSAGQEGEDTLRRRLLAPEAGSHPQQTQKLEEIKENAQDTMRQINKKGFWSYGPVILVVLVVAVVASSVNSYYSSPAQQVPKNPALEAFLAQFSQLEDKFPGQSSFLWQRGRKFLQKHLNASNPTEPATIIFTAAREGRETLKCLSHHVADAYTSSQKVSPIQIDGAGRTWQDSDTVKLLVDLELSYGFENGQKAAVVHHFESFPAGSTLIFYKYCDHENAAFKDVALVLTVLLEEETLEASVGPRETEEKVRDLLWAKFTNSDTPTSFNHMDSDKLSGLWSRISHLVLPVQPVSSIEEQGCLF
# [16] = optical density change of DRC41 E. coli – strain DRC41, OD650, 24 h, E. coli filamentation project, primary screen (AID 1093);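 further: MC1000 strain lacking acrAB efflux and sulA so SOS filamentation is blocked; test concentration not given here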; conditions: E. coli DRC41 growth, higher = more signal, called active from +8 up or from −8 down
# [17] = probe aLefty2 binding to arrayed compounds – biochemical, biotinylated probe, 635/667 nm fluorescence, primary screen (AID 1094); conditions: small-molecule microarray, higher = more signal;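 further: score merges spot fluorescence near 667 nm with spot signal-to-noise ratio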
# [18] = tested on: Noggin (protein binding on small-molecule microarray); experiment: small molecules binding Noggin protein – biochemical, 635/667 nm fluorescence, primary screen (AID 1095); conditions: 635 nm fluorescence, higher = more signal;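 further: score merges 667 nm feature fluorescence with signal to noise over triplicate slides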
# [19] = target: Neurogenic locus notch homolog protein 3 (Homo sapiens) (UniProt Q9UM47); experiment: small molecules binding NOTCH3 protein – biochemical, 635/667 nm fluorescence, primary screen (AID 1096); conditions: small-molecule microarray, 635 nm fluorescence, higher = more signal
# Sequence of Neurogenic locus notch homolog protein 3 (Homo sapiens) (Q9UM47 whole entry, looked up): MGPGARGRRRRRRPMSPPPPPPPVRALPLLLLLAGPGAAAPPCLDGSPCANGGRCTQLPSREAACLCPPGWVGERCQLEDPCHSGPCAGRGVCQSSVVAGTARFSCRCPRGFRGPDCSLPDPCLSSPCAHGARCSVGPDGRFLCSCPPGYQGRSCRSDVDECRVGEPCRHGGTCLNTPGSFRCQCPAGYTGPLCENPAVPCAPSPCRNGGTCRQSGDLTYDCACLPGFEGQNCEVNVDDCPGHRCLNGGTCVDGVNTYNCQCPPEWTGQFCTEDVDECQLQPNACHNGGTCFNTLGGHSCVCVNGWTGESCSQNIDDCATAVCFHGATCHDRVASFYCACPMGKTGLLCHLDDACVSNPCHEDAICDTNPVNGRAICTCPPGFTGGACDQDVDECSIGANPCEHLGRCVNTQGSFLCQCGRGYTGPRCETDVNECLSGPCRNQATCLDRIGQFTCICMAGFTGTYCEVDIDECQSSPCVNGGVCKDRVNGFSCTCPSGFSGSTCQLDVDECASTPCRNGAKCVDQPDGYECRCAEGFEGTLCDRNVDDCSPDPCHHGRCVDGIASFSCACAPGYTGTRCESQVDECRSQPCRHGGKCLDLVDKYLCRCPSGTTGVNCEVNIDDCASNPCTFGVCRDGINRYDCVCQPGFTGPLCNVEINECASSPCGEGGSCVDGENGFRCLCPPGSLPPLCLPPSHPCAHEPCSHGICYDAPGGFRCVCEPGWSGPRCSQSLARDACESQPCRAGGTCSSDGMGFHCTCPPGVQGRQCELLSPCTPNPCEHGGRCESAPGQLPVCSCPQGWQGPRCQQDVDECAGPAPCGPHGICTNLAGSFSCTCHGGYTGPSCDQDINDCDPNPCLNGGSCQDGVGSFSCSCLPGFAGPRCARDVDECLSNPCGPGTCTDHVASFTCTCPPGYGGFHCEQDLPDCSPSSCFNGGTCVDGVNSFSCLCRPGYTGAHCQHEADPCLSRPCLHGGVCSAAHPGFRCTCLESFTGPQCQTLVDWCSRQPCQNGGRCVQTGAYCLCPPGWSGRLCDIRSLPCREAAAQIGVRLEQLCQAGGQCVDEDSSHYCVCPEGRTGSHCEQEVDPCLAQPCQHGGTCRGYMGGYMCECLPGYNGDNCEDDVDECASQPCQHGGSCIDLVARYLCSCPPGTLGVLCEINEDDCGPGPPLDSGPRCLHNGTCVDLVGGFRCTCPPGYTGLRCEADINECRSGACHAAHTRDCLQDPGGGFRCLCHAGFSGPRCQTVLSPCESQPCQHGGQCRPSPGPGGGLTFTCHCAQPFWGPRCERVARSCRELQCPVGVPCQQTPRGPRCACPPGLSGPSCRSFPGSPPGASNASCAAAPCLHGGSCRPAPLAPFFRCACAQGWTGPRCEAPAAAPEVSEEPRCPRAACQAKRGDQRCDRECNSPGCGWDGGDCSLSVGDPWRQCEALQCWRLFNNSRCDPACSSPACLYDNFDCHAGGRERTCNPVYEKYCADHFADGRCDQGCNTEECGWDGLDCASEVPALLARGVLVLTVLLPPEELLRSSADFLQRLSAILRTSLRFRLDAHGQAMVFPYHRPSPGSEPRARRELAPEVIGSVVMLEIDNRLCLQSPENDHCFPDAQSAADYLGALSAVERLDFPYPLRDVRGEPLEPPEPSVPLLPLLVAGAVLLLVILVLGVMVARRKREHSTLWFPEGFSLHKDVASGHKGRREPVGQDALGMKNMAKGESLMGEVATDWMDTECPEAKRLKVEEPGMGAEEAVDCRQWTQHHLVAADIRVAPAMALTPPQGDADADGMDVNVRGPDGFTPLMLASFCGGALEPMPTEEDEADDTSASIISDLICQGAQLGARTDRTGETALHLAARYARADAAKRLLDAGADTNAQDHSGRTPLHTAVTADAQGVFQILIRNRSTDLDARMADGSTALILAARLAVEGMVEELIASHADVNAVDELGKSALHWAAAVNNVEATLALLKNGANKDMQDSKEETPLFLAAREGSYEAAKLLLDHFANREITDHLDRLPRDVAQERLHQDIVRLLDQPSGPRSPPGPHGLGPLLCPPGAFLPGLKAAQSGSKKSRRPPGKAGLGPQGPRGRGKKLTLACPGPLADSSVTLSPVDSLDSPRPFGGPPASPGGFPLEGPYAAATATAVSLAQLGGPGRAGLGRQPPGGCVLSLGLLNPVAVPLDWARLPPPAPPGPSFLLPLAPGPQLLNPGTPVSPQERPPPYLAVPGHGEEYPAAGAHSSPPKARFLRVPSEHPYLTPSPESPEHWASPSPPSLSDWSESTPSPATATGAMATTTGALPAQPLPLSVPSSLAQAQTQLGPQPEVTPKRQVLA
# [20] = probe aEGFR binding to arrayed compounds – biochemical, biotinylated probe, 635/667 nm fluorescence, primary screen (AID 1097); conditions: small-molecule microarray, higher = more signal;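 further: probe is a biotinylated anti-EGFR antibody binding compounds printed on slides; score combines fluorescence near 667 nm and signal to noise of each spot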
SMILES,composite z-score [1],composite z-score [2],composite z-score [3],composite z-score [4],composite z-score [5],composite z-score [6],composite z-score [7],z-score [8],composite z-score [9],composite z-score [10],composite z-score [11],z-score [12],z-score [13],z-score [14],composite z-score [15],z-score [16],composite z-score [17],composite z-score [18],composite z-score [19],composite z-score [20]
COCCOC(=O)N1C(=O)[C@@]2(c3cc(C#CCCO)ccc31)[C@H](C(=O)Nc1nc3ccccc3s1)[C@H]1C(=O)O[C@H](c3ccccc3)[C@H](c3ccccc3)N1[C@@H]2c1ccccc1OCCO,-0.224,0.53,0.0293,0.802,1.29,0.95,1.32,1.23 (inactive),0.745,0.153,1.54,2.53 (inactive),1.7 (inactive),3.64 (inactive),2.81,-0.0236 (inactive),-0.116,0.6,1.09,-0.0828
C[C@@H]1NC(=O)[C@@]23C(=O)N[C@@H](Cc4ccccc4)C2[C@H](C)[C@@]2(C)O[C@H]2C3/C=C/C/C=C\CNC(=O)[C@@H]2CCCN2C1=O (stereo not given in full),-0.301,0.009,-0.158,0.139,-0.355,-0.365,0.519,0.251 (inactive),-0.276,-0.249,-0.422,-0.498 (inactive),-0.409 (inactive),-0.524 (inactive),-0.516,-0.874 (inactive),-0.132,-0.044,-0.526,-0.266
O=C1OCC=C[C@H]2OC34C=CCN(Cn5nnc6ccccc65)C(=O)[C@H]3N(CCCO)C(=O)[C@@H]4[C@@H]12 (stereo not given in full),0.466,-0.772,-0.0015,0.0131,-1.04,1.09,1.54,0.67 (inactive),-0.772,-0.0618,-0.169,0.465 (inactive),-0.883 (inactive),-0.437 (inactive),0.433,1.93 (inactive),-0.217,-0.2,-0.579,-0.356
CCCC[C@@H]1C[C@H]1[C@@H](NC(=O)Cc1ccccc1)c1ccc(-c2ccccc2)cc1,-0.153,0.0056,-0.0064,-0.165,0.61,0.212,0.386,0.0529 (inactive),0.482,-0.0237,0.0706,0.341 (inactive),0.373 (inactive),-0.116 (inactive),2.94,-0.255 (inactive),-0.0204,-0.219,0.0419,-0.125
[N-]=[N+]=NCc1ccccc1[C@H]1OC(c2ccc(OCCCO)cc2)=N[C@@]1(CCS(=O)(=O)c1ccccc1)C(=O)N1CCCCC1,0.974,1.28,0.248,0.4,1.51,1.79,1.33,0.225 (inactive),1.42,-0.191,1.55,0.341 (inactive),-0.0527 (inactive),3.75 (inactive),3.34,-0.334 (inactive),0.574,0.876,0.992,0.283
COC(=O)[C@@]1(Cc2ccc(OC)cc2)[C@H]2c3cc(C(=O)N4CCCC4)n(Cc4cccc5ccccc45)c3C[C@H]2CN1C(=O)c1ccccc1,0.176,-0.214,0.401,0.672,1.8,1.42,0.831,-0.404 (inactive),0.849,-0.115,-0.88,0.221 (inactive),1.82 (inactive),2.29 (inactive),3.02,0.0929 (inactive),0.0082,0.15,0.981,0.087
CCOC(=O)c1ccc(NC(=O)O[C@H]2[C@H](OC(=O)Nc3ccc4c(c3)OCO4)[C@H](OC(=O)Nc3ccc4c(c3)OCO4)[C@@H](OC)O[C@@H]2CO)cc1,0.237,0.807,0.129,1.14,1.59,0.898,1.3,1.08 (inactive),0.792,0.28,1.54,1.21 (inactive),1.57 (inactive),6.12 (inactive),3.1,0.62 (inactive),0.17,1.34,1.06,0.251
COCCCNC(=O)[C@@]1(Cc2ccccc2CN=[N+]=[N-])N=C(c2ccc(OCCCO)cc2)O[C@H]1c1ccccc1,-0.102,2.1,0.0693,0.891,0.932,1.72,1.2,-2.01 (inactive),1.82,0.28,1.54,1.06 (inactive),1.04 (inactive),11.6 (active),3.26,0.261 (inactive),0.0235,1.13,1.12,-0.0267
C=CC1c2cc(O)c(OC)cc2CCN1Cc1cc2c(cc1Br)OCO2 (stereo not given),1.54,1.07,-0.101,-0.15,-0.322,1.19,1.22,-0.454 (inactive),0.221,-0.132,1.25,-17.7 (active),-19.8 (active),-1.33 (inactive),2.51,-2 (inactive),0.386,0.289,0.435,-0.132
